The values below come from PubChem BioAssay.

Test [1] is described as follows: antimalarial activity against Dd2 strain (AID 2302;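 active = growth inhibition above 50% at the single 2 µM test dose, taken to imply half-maximal potency below 2 µM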;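 note: 0% = DMSO untreated growth and 100% = chloroquine plus artemisinin killed control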). To be noted: P. falciparum Dd2 in RBCs, LDH growth readout, 72 h; at 2 µM; hits give high values.
Test [2] can be described thus: human hepatoma cell viability loss – ATP luminescence, cytotoxicity control for P. falciparum antimalarial project, primary screen (AID 2303;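 active = inhibition above 50%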;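 note: 0% = DMSO wells and 100% = digitonin-killed cells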). Conditions: HepG2 viability, 24-48 h, at 10 µM, hits give high values.
In test [3] the target is L-lactate dehydrogenase (Plasmodium falciparum (isolate CDC / Honduras)) (UniProt Q27743). The test is described as follows: PfLDH activity inhibition – cell lysate, 3D7 strain, counter-screen for P. falciparum growth inhibition project (AID 2304).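 Note: 0% = vehicle and 100% = reference inhibitor.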 Conditions: P. falciparum 3D7 crude extract, LDH APAD/NBT absorbance; at 2 µM; hits give high values. Background: The purpose of a counterscreen is to sort out artefacts and off-target activity.

Test [4] can be described thus: inhibition of 3D7 malaria parasite growth – strain 3D7 (AID 2306).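 Note: 0% = DMSO wells and 100% = chloroquine plus artemisinin control wells.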 Conditions: P. falciparum 3D7 erythrocytic growth, LDH absorbance, 72 h; at 2 µM; hits give high values.
Test [5] has as its target Calcium-dependent protein kinase 1 (Plasmodium falciparum (isolate 3D7)) (UniProt P62344). Briefly: PfCDPK1 kinase inhibitors, biochemical, TCAMS library (AID 1159585; cut-off not given, nearly all actives have IC50 up to about 0.98 µM;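 note: inhibitors leave more ATP so luminescence rises with inhibition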). Conditions: recombinant PfCDPK1, Kinase-Glo ATP depletion luminescence.
Test [6] concerns the target Plasmodium falciparum protein kinase 6 (PK6, PF3D7_1337100) (UniProt Q8IDW1). Briefly: PfPK6 kinase inhibitors, biochemical, TCAMS library (AID 1159586). To be noted: recombinant PfPK6, Kinase-Glo ATP depletion luminescence. (In general: In Kinase-Glo more light means more ATP remaining.)
For test [7], the target named is Protein kinase 7 (PK7), Plasmodium falciparum 3D7 (PF3D7_0213400) (UniProt Q7YTF7). Briefly: inhibition of Plasmodium PK7 catalytic activity – biochemical, TCAMS antimalarial set, Kinase-Glo luminescence (AID 1159587). To be noted: recombinant PfPK7, Kinase-Glo ATP depletion luminescence.
Test [8] deals with Calcium-dependent protein kinase 4 (Plasmodium falciparum (isolate 3D7)) (UniProt Q8IBS5). The test is described as follows: PfCDPK4 kinase inhibitors, biochemical, TCAMS library (AID 1159588; cut-off not given, nearly all actives have IC50 up to about 0.91 µM). Conditions: recombinant PfCDPK4, Kinase-Glo ATP depletion luminescence.

A number with no mark means an inactive call. For some of these results: Results with a measured potency or affinity are listed apart. The source made the active and inactive calls. Unless noted, the rule behind the calls is not given here.

Sequence of L-lactate dehydrogenase (Plasmodium falciparum (isolate CDC / Honduras)) (Q27743 whole entry, looked up): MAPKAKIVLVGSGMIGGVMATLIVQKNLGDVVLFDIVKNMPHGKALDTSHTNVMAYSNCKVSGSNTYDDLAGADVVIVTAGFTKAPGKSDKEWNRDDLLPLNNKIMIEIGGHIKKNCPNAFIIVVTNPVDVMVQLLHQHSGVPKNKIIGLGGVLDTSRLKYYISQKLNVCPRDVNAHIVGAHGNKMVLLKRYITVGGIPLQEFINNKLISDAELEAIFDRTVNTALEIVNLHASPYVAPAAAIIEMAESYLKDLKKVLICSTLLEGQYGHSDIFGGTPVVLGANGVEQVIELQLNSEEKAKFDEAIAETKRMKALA
Sequence of Calcium-dependent protein kinase 4 (Plasmodium falciparum (isolate 3D7)) (Q8IBS5 whole entry, looked up): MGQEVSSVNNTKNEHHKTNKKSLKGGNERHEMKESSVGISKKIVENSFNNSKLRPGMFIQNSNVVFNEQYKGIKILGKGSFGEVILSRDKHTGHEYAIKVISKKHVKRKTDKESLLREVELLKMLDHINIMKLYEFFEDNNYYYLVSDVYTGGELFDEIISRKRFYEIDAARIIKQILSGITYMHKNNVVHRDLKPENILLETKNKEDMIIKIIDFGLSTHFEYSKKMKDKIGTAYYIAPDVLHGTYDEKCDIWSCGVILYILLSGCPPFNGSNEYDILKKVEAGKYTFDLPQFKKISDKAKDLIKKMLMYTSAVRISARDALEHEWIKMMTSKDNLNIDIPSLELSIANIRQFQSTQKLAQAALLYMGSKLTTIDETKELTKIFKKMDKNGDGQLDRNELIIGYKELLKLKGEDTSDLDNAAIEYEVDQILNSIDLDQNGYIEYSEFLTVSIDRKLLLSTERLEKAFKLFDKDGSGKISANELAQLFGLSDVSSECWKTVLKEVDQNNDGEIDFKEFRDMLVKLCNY
Sequence of Plasmodium falciparum protein kinase 6 (PK6, PF3D7_1337100) (Q8IDW1 1-305): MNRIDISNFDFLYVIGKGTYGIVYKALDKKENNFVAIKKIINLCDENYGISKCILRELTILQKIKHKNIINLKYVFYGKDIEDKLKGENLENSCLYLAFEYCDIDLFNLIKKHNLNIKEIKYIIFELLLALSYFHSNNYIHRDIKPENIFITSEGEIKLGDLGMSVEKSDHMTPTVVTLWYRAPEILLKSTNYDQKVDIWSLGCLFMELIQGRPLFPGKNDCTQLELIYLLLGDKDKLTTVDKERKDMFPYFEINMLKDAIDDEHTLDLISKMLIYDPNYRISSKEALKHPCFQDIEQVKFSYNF
Sequence of Calcium-dependent protein kinase 1 (Plasmodium falciparum (isolate 3D7)) (P62344 whole entry, looked up): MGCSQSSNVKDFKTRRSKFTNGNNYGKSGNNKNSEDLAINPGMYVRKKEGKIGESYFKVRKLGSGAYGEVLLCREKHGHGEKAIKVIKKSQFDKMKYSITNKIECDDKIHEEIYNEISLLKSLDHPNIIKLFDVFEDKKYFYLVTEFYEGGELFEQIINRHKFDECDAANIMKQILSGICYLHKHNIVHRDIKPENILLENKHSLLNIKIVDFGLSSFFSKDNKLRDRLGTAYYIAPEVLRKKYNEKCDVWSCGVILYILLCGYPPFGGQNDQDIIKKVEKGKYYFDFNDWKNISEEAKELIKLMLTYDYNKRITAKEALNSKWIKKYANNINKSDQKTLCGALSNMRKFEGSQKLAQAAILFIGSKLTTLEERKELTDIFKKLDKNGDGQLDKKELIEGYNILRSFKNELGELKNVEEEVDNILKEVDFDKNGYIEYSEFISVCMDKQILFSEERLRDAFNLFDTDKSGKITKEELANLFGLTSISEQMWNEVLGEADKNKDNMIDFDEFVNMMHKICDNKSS
Sequence of Protein kinase 7 (PK7), Plasmodium falciparum 3D7 (PF3D7_0213400) (Q7YTF7 1-343): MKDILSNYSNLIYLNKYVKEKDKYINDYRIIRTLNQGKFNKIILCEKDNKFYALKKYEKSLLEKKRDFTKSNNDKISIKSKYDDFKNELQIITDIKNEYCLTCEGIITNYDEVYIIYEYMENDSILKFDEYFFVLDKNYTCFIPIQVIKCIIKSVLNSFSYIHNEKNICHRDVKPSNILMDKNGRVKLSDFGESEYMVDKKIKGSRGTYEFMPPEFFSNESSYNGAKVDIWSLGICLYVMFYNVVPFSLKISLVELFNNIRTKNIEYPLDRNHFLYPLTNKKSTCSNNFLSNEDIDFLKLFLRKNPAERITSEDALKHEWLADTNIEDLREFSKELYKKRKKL

For the compound `COc1ccc2ncc(F)c([C@@H](O)CN3CCC(NCc4cc(C#N)c5c(c4)CCO5)CC3)c2n1`, the growth inhibition in test [1] is 50% (active); in test [4], 92% (active). The figures for the inhibition in test [2] and in test [3] were 15% and 4%, respectively. Moreover, the outcome in test [5], in test [6], in test [7] and in test [8] was inactive.
As for `COc1cc2nc(NCCc3ccccc3)nc(NCc3cnn(C)c3C)c2cc1OC`, the figures for the growth inhibition in test [1] and in test [4] were 94% (active) and 99% (active), respectively. Besides, the inhibition (in general, the change of the read-out against control, counted positive when it falls) in test [2] is 13%; in test [3], 0%. Further, the outcome in test [5], in test [6], in test [7] and in test [8] was inactive.
For `Cc1cc(OCC2CCN(c3ncc(C(=O)NC4CC4)cc3Cl)CC2)ccc1F`, the growth inhibition in test [1] and in test [4] was 96% (active) throughout. For the same compound, the inhibition in test [2] is 16%; in test [3], 5%. In addition, the outcome in test [5], in test [6], in test [7] and in test [8] was inactive.
Consider `C[C@H](NC(=O)c1cc(-c2ccc(C(C)(C)C)cc2)no1)C(=O)O` (tested in a mixture with another compound), for which the growth inhibition in test [1] was 97% (active); in test [4], 91% (active). Moreover, the results for the inhibition in test [2] and in test [3] were 31% and -4%, respectively. The outcome in test [5], in test [6], in test [7] and in test [8] was inactive.
In the case of `Cc1cc2nc(-c3ccc(OCC(=O)NCc4ccc(C(C)(C)C)cc4)cc3)[nH]c2cc1C`, the growth inhibition in test [1] was 0%; in test [4], 94% (active). For the same compound, the inhibition in test [2] was 11%; in test [3], 2%. The result in test [5], in test [6], in test [7] and in test [8] was inactive.
Consider `COCC(C)n1c(SC(C)C(=O)Nc2cc([N+](=O)[O-])ccc2Cl)nc2ccccc2c1=O` (stereo not given), for which the growth inhibition in test [1] is 94% (active); in test [4], 95% (active). The inhibition is -8% in test [2] and 2% in test [3]. The result in test [5], in test [6], in test [7] and in test [8] was inactive.
In the case of `CCN(CC)c1nc(-c2ccccc2)cc(-c2ccccc2)c1C#N`, the values for the growth inhibition in test [1] and in test [4] were 66% (active) and 100% (active), respectively. The inhibition is -7% in test [2] and 2% in test [3]. The outcome in test [5], in test [6], in test [7] and in test [8] was inactive.
For `CC1(C)N=C(N)N=C(N)N1OCCCOc1cccc2ccccc12`, the growth inhibition in test [1] was 86% (active); in test [4], 95% (active). The inhibition was 67% (active) in test [2] and 4% in test [3]. The result in test [5], in test [6], in test [7] and in test [8] was inactive.
As for `Cc1cc(C2CCN(CCCCNC(=O)c3ccc(-c4ccc(C(F)(F)F)cc4)cc3)CC2)c(C)cc1OCCO`, the results for the growth inhibition in test [1] and in test [4] were 3% and 99% (active), respectively. The inhibition in test [2] is 31%; in test [3], 2%. For the same compound, the outcome in test [5], in test [6], in test [7] and in test [8] was inactive.
With `CCC(C)NS(=O)(=O)c1ccc2nc(Nc3ccc(C)c(Cl)c3)n(C3CCCCC3)c2c1` (stereo not given), the growth inhibition in test [1] is 98% (active); in test [4] it was 99% (active). The inhibition in test [2] was -8%; in test [3], 5%. Also, the result in test [5], in test [6], in test [7] and in test [8] was inactive.
In the case of `CCOC(=O)c1ccc(N2CCN(c3cc(Cl)ccc3C)CC2)c(NC(=O)Nc2ccc(Cl)c(Cl)c2)c1`, the growth inhibition in test [1] and in test [4] was 99% (active) throughout. Further, the inhibition in test [2] is 10%; in test [3], -5%. Also, the result in test [5], in test [6], in test [7] and in test [8] was inactive.
For the compound `COc1cc(C=NNc2cc(C)nc3ccccc23)cc(OC)c1OC`, the growth inhibition in test [1] is 95% (active); in test [4], 102% (active). The inhibition in test [2] is 5%; in test [3], -1%. For the same compound, the outcome in test [5], in test [6], in test [7] and in test [8] was inactive.
Turning to `O=C(Nc1cccc(-c2cccc(CN3CCCC3)c2)c1)c1cccc(Cl)c1`, the growth inhibition is 30% in test [1] and 89% (active) in test [4]. For the same compound, the inhibition in test [2] is 44%; in test [3], -2%. For the same compound, the outcome in test [5], in test [6], in test [7] and in test [8] was inactive.
`C=CCOC(=O)N1CCC(CNCc2cccc(-c3ccc(-c4nc5c(C)cccc5[nH]4)cc3)c2)C1` (stereo not given): the growth inhibition in test [1] was 82% (active); in test [4], 103% (active). Also, the inhibition in test [2] is 24%; in test [3], 1%. In addition, the result in test [5], in test [6], in test [7] and in test [8] was inactive.
Turning to `Cc1cc(F)ccc1-c1nc(NCCCN2CCCC2=O)nc2c1ccc(=O)n2-c1c(F)cccc1F`, the growth inhibition was 80% (active) in test [1] and 88% (active) in test [4]. In addition, the inhibition in test [2] was -7%; in test [3], -5%. The outcome in test [5], in test [6], in test [7] and in test [8] was inactive.
Regarding `CCOC(=O)c1ccc(NC(=O)N[C@H]2CCN(CCCCCNC(=O)/C=C/c3ccc(Cl)c(Cl)c3)C2)cc1`, the growth inhibition was 1% in test [1] and 98% (active) in test [4]. Moreover, the inhibition in test [2] is 21%; in test [3], -4%. Also, the outcome in test [5], in test [6], in test [7] and in test [8] was inactive.
For the compound `O=C(NC1CCC(N2CCC(O)(c3ccc(F)cc3)CC2)CC1)c1cc2ccccc2[nH]1` (stereo not given), the growth inhibition in test [1] is 8%; in test [4], 94% (active). The inhibition was 9% in test [2] and -4% in test [3]. For the same compound, the result in test [5], in test [6], in test [7] and in test [8] was inactive.
For the compound `Cc1ccccc1CN1CCCN(Cc2ccc(C(=O)Nc3ccc(Cl)cc3)cc2)CC1`, the growth inhibition in test [1] is 15%; in test [4], 93% (active). Further, the inhibition in test [2] was 48%; in test [3], 3%. In addition, the outcome in test [5], in test [6], in test [7] and in test [8] was inactive.
`COc1cccc(NC(=O)NCCNc2ccnc(Nc3ccc(F)cc3)n2)c1`: the growth inhibition in test [1] is 1%; in test [4] it was 94% (active). In addition, the figures for the inhibition in test [2] and in test [3] were 18% and 4%, respectively. Also, the outcome in test [5], in test [6], in test [7] and in test [8] was inactive.
For the compound `CCC(C)CC(=O)Nc1ccc(OC)c(S(=O)(=O)N[C@@H]2CCN(C#N)C2)c1` (stereo not given in full), the growth inhibition in test [1] was 77% (active); in test [4], 94% (active). Moreover, the inhibition in test [2] is 16%; in test [3], 0%. For the same compound, the result in test [5], in test [6], in test [7] and in test [8] was inactive.
